The nature of assay [1]: inhibitors of TNFa-induced NFkB p65 translocation, primary screen, imaging, HUVEC, MLSMR starter and 10KST1 sets (AID 438).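 Further: compound added about 3h40 before a 20 min TNFalpha stimulation.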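 On inhibition: signal is the nuclear over cytoplasmic p65 intensity ratio per well.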 The note with it: HUVEC TNFa-induced p65 nuclear translocation; cell count: measured here: nuclei count (cytotoxicity indicator), at 2.08 µM; inhibition: at 2 µM, stronger effect = higher value, 0% TNFa-plus-vehicle, 100% no-TNFa wells.
Assay [2] is described as follows: reduction of polyQ htt aggregates in cells – imaging, exon1htt(103Q)mCFP cells, high-content imaging, primary screen (AID 483;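 active means visual image review flags a hit and inhibition of aggregation exceeds 20%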;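 further: compound exposure lasted 3 days before fixation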;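 on nuclei count: percent of the per-plate median nuclei count of sample wells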). The conditions noted are these: exon1htt(103Q)mCFP cell line, aggregate imaging, at 2 µM; inhibition of aggregation: stronger effect = higher value; nuclei count: measured here: cell count, toxicity.
Assay [3] in a line: endothelial E-selectin expression blockers – imaging, HUVEC, immunofluorescence, MLSMR starter and 10KST1 sets, primary screen (AID 487;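 active means visually confirmed hit in the image check and inhibition above 20%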;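 on inhibition: signal is fraction of cell area covered by stained E-selectin grains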;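 on nuclei count: 100% = median nuclei count of all wells on the same plate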). The conditions noted are these: HUVEC TNFalpha-induced E-selectin immunofluorescence imaging, at 2 µM; inhibition: stronger effect = higher value; nuclei count: measured here: cell number, toxicity.
The target of assay [4] is Voltage-gated potassium channel subunit beta-2 (Rattus norvegicus) (UniProt P62483). As to the kind of experiment: inhibitors of rat Kvbeta2 reductase activity – biochemical, NADPH fluorescence, primary screen (AID 622;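 active means fluorescence slope higher than the sample average by over 3 SD, cut at about -0.22 in these data, passing the limit was not always enough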;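 further: slope of raw intensity against log time taken from 70 to 1610 s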). The note with it: recombinant KvBeta, 4-cyanobenzaldehyde reduction, at 10 µM, stronger effect = higher value.
Assay [5] has the same target. Briefly: enhancers of rat Kvbeta2 NADPH turnover – biochemical, NADPH fluorescence, primary screen (AID 623;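 active means NADPH fluorescence slope more negative than the mean of all samples by about 3 SD, 99.7% confidence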;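 further: fluorescence intensity change per second fitted from 20 to 320 s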). The conditions noted are these: Recombinant KvBeta, NADPH fluorescence decrease slope, 10 min; at 10 µM; stronger effect = lower value.
Assay [6] concerns the target Alpha-2C adrenergic receptor (Homo sapiens) (UniProt P18825). Briefly: compounds altering alpha2C-coupled GIRK flux – cell-based, HEK293 alpha2C/GIRK1/2, thallium flux, primary screen (AID 624;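 active means fluorescence slope after compound addition differing from the mean of all screened samples at 99.7% confidence, in either direction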;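 further: slope of fluorescence ratio to pre-addition baseline per second over 15 to 24 s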). The conditions noted are these: thallium flux BTC fluorescence, at 10 µM, actives lie on both sides.
Assay [7] is described as follows: blockers of RIG-like receptor reporter activation – cell-based, Sendai virus stimulus, luciferase, 10K MLSCN set, TLR/RLR signaling modifier project, primary screen (AID 602276;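 active means inhibition at or above 50% at 10 µM; inactive means inhibition below 50%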;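 further: firefly luciferase from ISG56 promoter only with Renilla not read in this screen; 0% = Sendai virus plus DMSO and 100% = medium plus DMSO without virus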). The note with it: HEK293 RL24 IRF3 luciferase reporter, at 10 µM, stronger effect = higher value. (A reporter such as luciferase makes a cellular process visible.)
Assay [8] can be described thus: TLR3 IRF3 reporter activation blockers – cell-based, poly I:C stimulus, luciferase, 10K MLSCN set, primary screen (AID 602277;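 active means inhibition of the reporter signal at or above 50%; inactive means inhibition below 50%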). The note with it: HEK293-TLR3 RL24 IRF3 luciferase reporter, at 10 µM, stronger effect = higher value.

The source made the active and inactive calls.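 How the source made its calls, unless noted: active means inhibition above 20% together with a positive visual image hit; inconclusive means visual image hit but inhibition not above 20%; inactive means no visual image hit.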

Voltage-gated potassium channel subunit beta-2 (Rattus norvegicus), sequence (P62483 whole entry, looked up): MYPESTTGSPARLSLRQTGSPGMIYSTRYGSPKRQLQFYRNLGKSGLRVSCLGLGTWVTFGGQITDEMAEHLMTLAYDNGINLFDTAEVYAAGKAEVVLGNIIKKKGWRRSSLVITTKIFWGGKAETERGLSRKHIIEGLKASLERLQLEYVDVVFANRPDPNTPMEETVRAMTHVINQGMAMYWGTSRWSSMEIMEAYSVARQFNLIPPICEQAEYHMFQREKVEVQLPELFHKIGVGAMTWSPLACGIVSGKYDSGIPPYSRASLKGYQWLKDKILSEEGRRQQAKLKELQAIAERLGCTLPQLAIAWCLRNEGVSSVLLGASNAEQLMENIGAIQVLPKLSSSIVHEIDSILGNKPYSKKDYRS
Alpha-2C adrenergic receptor (Homo sapiens), sequence (P18825 whole entry, looked up): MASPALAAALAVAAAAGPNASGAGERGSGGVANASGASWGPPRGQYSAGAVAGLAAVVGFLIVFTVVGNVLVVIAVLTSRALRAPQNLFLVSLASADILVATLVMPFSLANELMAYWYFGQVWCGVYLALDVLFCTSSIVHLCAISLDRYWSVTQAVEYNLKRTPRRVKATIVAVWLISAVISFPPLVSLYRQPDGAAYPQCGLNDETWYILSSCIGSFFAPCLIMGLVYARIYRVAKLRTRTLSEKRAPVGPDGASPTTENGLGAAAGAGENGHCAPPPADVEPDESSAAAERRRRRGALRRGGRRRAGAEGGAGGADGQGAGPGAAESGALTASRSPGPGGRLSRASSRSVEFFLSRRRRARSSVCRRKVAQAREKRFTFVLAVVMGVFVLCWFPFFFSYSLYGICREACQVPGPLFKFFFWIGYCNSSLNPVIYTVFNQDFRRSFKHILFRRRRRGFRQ

For orientation: inhibition means the relative decrease from the control value, in per cent. As for `CC(C)(C)c1ccc(OCC(=O)O)cc1`, in assay [1], the cell count was 567. Also, the inhibition in assay [1] was 3.1% (inactive); in assay [3], -36% (inactive); in assay [7], 7.32% (inactive); in assay [8], 11.4% (inactive). In addition, in assay [2], the inhibition of aggregation is 11.7% (inactive). Further, the nuclei count in assay [2] amounted to 98%; in assay [3] it was 96.2%. Further, the fluorescence slope in assay [4] is -0.599 (inactive). For the same compound, in assay [5], the NADPH fluorescence slope was -3.9e-05 (inactive). Further, the slope in assay [6] was 0.00377 (inactive).
For `CCOc1ccc2nc(N3CCC(C(=O)N4CCN(C5CCCCC5)CC4)CC3)sc2c1`, in assay [1], the cell count amounted to 594. The inhibition was -0.8% (inactive) in assay [1], -54% (inactive) in assay [3], -54.1% (inactive) in assay [7] and -73.6% (inactive) in assay [8]. Besides, in assay [2], the inhibition of aggregation is -15.4% (inactive). Also, the results for the nuclei count in assay [2] and in assay [3] were 103% and 107%, respectively. In addition, in assay [4], the fluorescence slope is -0.553 (inactive). The NADPH fluorescence slope in assay [5] was 6.2e-06 (inactive). In addition, the slope in assay [6] is 0.00601 (inactive).
With `CCn1c(SCC(=O)Nc2ccccc2F)nc2c(c1=O)SC(C)C2` (centres undefined), in assay [1], the cell count turned out to be 339. Further, the inhibition is -2.2% (inactive) in assay [1], -2% (inactive) in assay [3], 3.68% (inactive) in assay [7] and 8.8% (inactive) in assay [8]. For the same compound, in assay [2], the inhibition of aggregation was -3.7% (inactive). The nuclei count was 104% in assay [2] and 117% in assay [3]. The fluorescence slope in assay [4] was -0.554 (inactive). Besides, the NADPH fluorescence slope in assay [5] was -3.3e-06 (inactive). Further, the slope in assay [6] is 0.00612 (inactive).
As to `CCOC(=O)c1c(COC(=O)c2ccco2)nc2ccccc2[n+]1[O-]`, the cell count in assay [1] was found to be 570. Besides, the inhibition is 8.9% (inactive) in assay [1], -31.9% (inactive) in assay [3], 17.9% (inactive) in assay [7] and 15.1% (inactive) in assay [8]. Besides, the inhibition of aggregation in assay [2] was 8.4% (inactive). The nuclei count worked out at 107% in assay [2] and 120% in assay [3]. Besides, the fluorescence slope in assay [4] is -0.392 (inactive). For the same compound, in assay [5], the NADPH fluorescence slope is -4.6e-05 (inactive). In addition, in assay [6], the slope was 0.00397 (inactive).
On to `c1nc(NCC2(N3CCOCC3)CCCCC2)c2ccsc2n1`, for which the cell count in assay [1] was 303. The inhibition in assay [1] is 17.8% (inactive); in assay [3], 20.6% (inactive); in assay [7], -0.86% (inactive); in assay [8], 23.1% (inactive). Moreover, the inhibition of aggregation in assay [2] is -2.2% (inactive). The nuclei count is 93% in assay [2] and 87.7% in assay [3]. For the same compound, the fluorescence slope in assay [4] is -0.612 (inactive). For the same compound, in assay [5], the NADPH fluorescence slope is -1e-05 (inactive). Further, in assay [6], the slope was 0.00518 (inactive).
`CS(=O)(=O)NCc1nnc(SCC(=O)NC2CCCCC2)n1-c1ccc(F)cc1`: the cell count in assay [1] was determined as 820. Further, the inhibition in assay [1] is -5.5% (inactive); in assay [3] it was -5.8% (inactive); in assay [7], 16.2% (inactive); in assay [8], 26.3% (inactive). Moreover, the inhibition of aggregation in assay [2] was -0.9% (inactive). Further, the nuclei count stood at 111% in assay [2] and 128% in assay [3]. In assay [4], the fluorescence slope was -0.388 (inactive). Besides, the NADPH fluorescence slope in assay [5] was -5.9e-05 (inactive). In assay [6], the slope is 0.00498 (inactive).
Regarding `CC(=O)Nc1ccccc1-c1nc2ccc(C(=O)N3CCN(c4ccccc4)CC3)cc2[nH]c1=O`, in assay [1], the cell count came to 617. In addition, the inhibition in assay [1] is 14.7% (inactive); in assay [3] it was -3.1% (inactive); in assay [7], 5.92% (inactive); in assay [8], -0.673% (inactive). Besides, in assay [2], the inhibition of aggregation was -6.6% (inactive). Besides, the nuclei count came out at 96.8% in assay [2] and 110% in assay [3]. In addition, in assay [4], the fluorescence slope was -0.489 (inactive). Besides, the NADPH fluorescence slope in assay [5] is -4.7e-05 (inactive). For the same compound, the slope in assay [6] is 0.00656 (inactive).
`O=C(CCn1c(=O)sc2ccccc21)NCc1ccc2c(c1)OCO2`: the cell count in assay [1] was 294. In addition, the inhibition in assay [1] was -11.1% (inactive); in assay [3], -28.3% (inactive); in assay [7], -17% (inactive); in assay [8], -12.6% (inactive). The inhibition of aggregation in assay [2] was 15.6% (inactive). Further, the nuclei count in assay [2] was 92.7%; in assay [3], 115%. Further, the fluorescence slope in assay [4] was -0.353 (inactive). Besides, in assay [5], the NADPH fluorescence slope was -5.2e-05 (inactive). Also, the slope in assay [6] was 0.00437 (inactive).
For `CCOc1ccccc1-n1nnnc1SCC(=O)Nc1cc2oc3ccccc3c2cc1OC`, in assay [1], the cell count stood at 374. Also, the inhibition was -2.9% (inactive) in assay [1], -108% (inactive) in assay [3], -7.46% (inactive) in assay [7] and 15.7% (inactive) in assay [8]. The inhibition of aggregation in assay [2] is 4.8% (inactive). Moreover, the values for the nuclei count in assay [2] and in assay [3] were 99.1% and 118%, respectively. In addition, the fluorescence slope in assay [4] was -0.568 (inactive). Further, the NADPH fluorescence slope in assay [5] is 2.4e-05 (inactive). For the same compound, the slope in assay [6] was 0.00931 (inactive).
For `Cc1cc2c(c(=O)o1)C(C13C=CC(CC1)C3)C(C#N)=C(N)O2` (centres undefined), in assay [1], the cell count was found to be 326. The inhibition was 5.3% (inactive) in assay [1], -56.1% (inactive) in assay [3], 5.92% (inactive) in assay [7] and 13.6% (inactive) in assay [8]. In assay [2], the inhibition of aggregation was -3.9% (inactive). Also, the nuclei count in assay [2] came to 102%; in assay [3] it was 118%. Also, the fluorescence slope in assay [4] is -0.499 (inactive). Also, the NADPH fluorescence slope in assay [5] is -5.8e-05 (inactive). Besides, the slope in assay [6] is 0.0051 (inactive).
For the compound `CCCCn1c(CN2CCN(c3ccc(F)cc3)CC2)nc2c1c(=O)n(C)c(=O)n2C`, the cell count in assay [1] worked out at 574. Besides, the inhibition was 14.4% (inactive) in assay [1], -6.8% (inactive) in assay [3], 1.37% (inactive) in assay [7] and 3.77% (inactive) in assay [8]. Moreover, the inhibition of aggregation in assay [2] is 1.3% (inactive). For the same compound, the nuclei count in assay [2] was 90.1%; in assay [3] it was 82.5%. In addition, the fluorescence slope in assay [4] is -0.53 (inactive). In assay [5], the NADPH fluorescence slope was -3.3e-05 (inactive). Also, in assay [6], the slope is 0.00657 (inactive).
For `COc1cc2c(cc1OC)C(c1ccccc1O)N(C1CC(=O)N(c3ccccc3)C1=O)CC2` (centres undefined), the cell count in assay [1] came out at 409. Further, the inhibition is -0.5% (inactive) in assay [1], -27.1% (inactive) in assay [3], 15.9% (inactive) in assay [7] and 28.7% (inactive) in assay [8]. Further, in assay [2], the inhibition of aggregation was -10.4% (inactive). Also, the nuclei count in assay [2] amounted to 105%; in assay [3] it was 123%. The fluorescence slope in assay [4] was -0.411 (inactive). In assay [5], the NADPH fluorescence slope was -8.8e-05 (inactive). The slope in assay [6] is 0.00648 (inactive).
As to `CC(=O)N1c2c(cc(Br)cc2S(=O)(=O)NCC2COc3ccccc3O2)CC1C` (centres undefined), the cell count in assay [1] stood at 651. Further, the inhibition was -0.5% (inactive) in assay [1], -47.6% (inactive) in assay [3], 13.1% (inactive) in assay [7] and 10.4% (inactive) in assay [8]. In addition, the inhibition of aggregation in assay [2] was 19.1% (inactive). The results for the nuclei count in assay [2] and in assay [3] were 104% and 116%, respectively. In addition, the fluorescence slope in assay [4] was -0.53 (inactive). For the same compound, the NADPH fluorescence slope in assay [5] was -7.4e-05 (inactive). Further, the slope in assay [6] was 0.00624 (inactive).
As for `CCOC(=O)c1cc(-c2ccco2)nc2c1c(C)nn2CCC#N`, the cell count in assay [1] worked out at 590. The inhibition in assay [1] is -10.8% (inactive); in assay [3], -15.3% (inactive); in assay [7], -22.4% (inactive); in assay [8] it was -3.59% (inactive). The inhibition of aggregation in assay [2] is -3.4% (inactive). The figures for the nuclei count in assay [2] and in assay [3] were 103% and 146%, respectively. Moreover, in assay [4], the fluorescence slope is -0.214 (active). Besides, the NADPH fluorescence slope in assay [5] is 2.1e-05 (inactive). In addition, the slope in assay [6] is 0.00625 (inactive).

The values are drawn from PubChem BioAssay.
